A number with no mark means an inactive call. Inconclusive results are not listed. The source made the active and inactive calls. Unless noted, calls come from the whole dose curve.

Test [1] can be described thus: Nuclear factor erythroid 2-related factor 2/antioxidant responsive element (Nrf2/ARE) small molecule agonists: qHTS cell viability counter screen in human keratinocytes (AID 1919968; active = well fitted curve in the direction sought with a large enough effect in the repeat runs; an effect the other way counts as inactive or inconclusive; note: nearly all actives have a fitted effect of over 55% in size; note: potency is the fitted concentration of half-maximal effect). The note with it: KeratinoSens HaCaT ARE cells viability, CellTiter-Fluor, 24 h; series mostly up to 92.4 µM. The method, boiled down:
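Cytotoxicity was multiplexed with the Nrf2/ARE luciferase assay in the same wells. Stably transfected HaCaT keratinocytes were treated with test compounds for 23 h at 37 C. Cell viability was then measured by CellTiter-Fluor fluorescence.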
For orientation: In qHTS, concentration-response curves come from the screen itself.

Test [2] can be described thus: Nuclear factor erythroid 2-related factor 2/antioxidant responsive element (Nrf2/ARE) small molecule agonists: luciferase reporter gene qHTS assay in human keratinocytes (AID 1919969). Note: nearly all actives have a fitted effect of over 35% in size. The note with it: KeratinoSens HaCaT ARE-luciferase, luminescence, 24 h; series mostly up to 92.4 µM.
For test [3], the target named is Gonadotropin-releasing hormone receptor (Homo sapiens) (UniProt P30968). The test is described as follows: Human gonadotropin-releasing hormone receptor (GnRHR) small molecule agonists, calcium flux assay in GnRHR-HEK293 cells (AID 1920063). Note: nearly all actives have a fitted effect of over 35% in size. The following applies: calcium flux fluorescence, agonist mode; series mostly up to 57.6 µM. The method, boiled down: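 Agonist activity was measured as intracellular calcium flux in HEK293 cells engineered to stably express human GnRHR. After dye loading for 1 hour at 37 C, compounds in DMSO were added and fluorescence was followed for 3 minutes.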
Sequence of Gonadotropin-releasing hormone receptor (Homo sapiens) (P30968 whole entry, looked up): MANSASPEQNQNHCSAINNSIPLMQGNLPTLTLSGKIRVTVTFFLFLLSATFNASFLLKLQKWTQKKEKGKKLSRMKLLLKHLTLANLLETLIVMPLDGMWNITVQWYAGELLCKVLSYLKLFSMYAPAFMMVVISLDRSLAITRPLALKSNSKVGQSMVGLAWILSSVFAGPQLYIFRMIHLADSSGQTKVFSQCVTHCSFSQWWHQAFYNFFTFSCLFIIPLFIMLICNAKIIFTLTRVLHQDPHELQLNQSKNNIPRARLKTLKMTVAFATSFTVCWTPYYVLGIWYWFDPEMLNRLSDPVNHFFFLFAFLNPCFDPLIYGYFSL
A general note: Calcium assays in cells follow changes in intracellular calcium, usually with a dye or a luminescent sensor.

Test [4] has as its target KiSS-1 receptor (Homo sapiens) (UniProt Q969F8). The test is described as follows: Human kisspeptin (KISS1R) small molecule agonists, calcium flux assay in KISS1R-HEK293 cells (AID 1920064; active = well fitted curve in the direction sought with a large enough effect in the repeat runs; an effect the other way counts as inactive or inconclusive). The following applies: KISS1R-HEK293, calcium flux fluorescence, agonist; series mostly up to 76.8 µM. The method, boiled down:
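Agonist activity is monitored as intracellular calcium rise in engineered HEK293 cells carrying human KISS1R. Cells are dye-loaded for 1 h at 37 C before compound addition, and fluorescence is recorded for 3 min.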

Test [5] is described as follows: G protein-coupled receptor (GPCR) small molecule agonists, calcium flux assay: HEK293 wild type cell line counter screen (AID 1920065). The note with it: HEK293 WT calcium flux, fluorescence, agonist mode; series mostly up to 57.6 µM. The method, boiled down: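 Seed cells, incubate 18 h (37 C, 5% CO2); add calcium dye, 1 h at 37 C; pin-transfer compounds, ATP control or DMSO; read fluorescence 480/540 nm each second for 3 min.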

Test [6] is described as follows: p53 small molecule agonists, cell-based qHTS assay with human liver microsomes: qHTS cell viability counter screen (AID 1963579). Note: nearly all actives have a fitted effect of over 45% in size. Note: potency is the fitted concentration of half-maximal effect. The note with it: p53RE-bla HCT-116 viability, ATP luminescence, 16 h, HLM; series mostly up to 66 µM. The method, boiled down:
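Tox21 library compounds, delivered from DMSO stocks, were tested on p53RE-bla cells together with 0.5 mg/mL human liver microsomes and 0.5 mg/mL NADPH (final) over 16 h at 37 C; CellTiter-Glo luminescence served as the cytotoxicity measure.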

The nature of test [7]: p53 small molecule agonists, cell-based qHTS assay with rat liver microsomes: qHTS cell viability counter screen (AID 1963580). Note: nearly all actives have a fitted effect of over 45% in size. Note: potency is the fitted concentration of half-maximal effect. The note with it: p53RE-bla HCT-116 + rat microsomes, ATP viability, 16 h; series mostly up to 66 µM. In outline: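 Cytotoxicity counter screen: intracellular ATP measured by CellTiter-Glo luminescence in the same wells as the beta-lactamase reporter read, on HCT-116 p53RE-bla cells exposed 16 h at 37 C to compounds with rat liver microsomes and NADPH, each 0.5 mg/mL final.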

Test [8] concerns the target 5-hydroxytryptamine receptor 2A (Homo sapiens) (UniProt P28223). Put plainly: 5-hydroxytryptamine receptor 2A (HTR2A) small molecule antagonists, cell-based qHTS assay (AID 1963586). Note: nearly all actives have a fitted effect of over 45% in size. The note with it: HTR2A-CHO cells, DOI-induced calcium flux, fluorescence; series mostly up to 61.5 µM. In outline: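 CHO cells stably expressing human HTR2A were plated for 18 h at 37 C, then loaded with calcium dye for 1 h. Compounds were preincubated 5 min at room temperature before DOI (4 nM solution) was added. Kinetic fluorescence was read for 3 min.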

The target is the same in test [9]. The test is described as follows: 5-hydroxytryptamine receptor 2A (HTR2A) small molecule agonists, cell-based qHTS assay (AID 1963587). Note: nearly all actives have a fitted effect of over 30% in size. The following applies: HTR2A-CHO cells, calcium flux fluorescence, agonist mode; series mostly up to 76.8 µM. In outline: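 CHO cells stably expressing human HTR2A, plated 18 h, loaded with calcium dye 1 h at 37 C. Agonist mode: compounds added and intracellular calcium fluorescence recorded kinetically for 2 min at 1 sec intervals.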

Test [10] has as its target Muscarinic acetylcholine receptor M1 (Homo sapiens) (UniProt P11229). The test is described as follows: Cholinergic receptor muscarinic 1 (CHRM1) small molecule antagonists, cell-based qHTS assay (AID 1963588). Note: nearly all actives have a fitted effect of over 40% in size. The following applies: CHRM1-CHO antagonist mode, calcium flux fluorescence; series mostly up to 61.5 µM. In outline:
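Compounds were tested at 15 concentrations in three independent runs. Dye-loaded CHRM1-CHO cells were exposed 5 min at room temperature before stimulation by acetylcholine added at 50nM. Intracellular calcium was read kinetically on FDSS for 3 min.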

For test [11] the target is unchanged. Put plainly: Cholinergic receptor muscarinic 1 (CHRM1) small molecule agonists, cell-based qHTS assay (AID 1963589). Note: nearly all actives have a fitted effect of over 35% in size. The following applies: CHRM1-CHO cells, agonist mode, calcium flux fluorescence; series mostly up to 76.8 µM. The method, boiled down:
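Cells were plated and incubated 18 h at 37 C/5% CO2, loaded with calcium dye for 1 h at 37 C, then treated with compounds in DMSO. Fluorescence was recorded kinetically at 1 sec intervals.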

A short description of test [12]: cAMP Responsive Elements (CRE) small molecule agonists, cell-based qHTS assay (AID 1963590). The following applies: CRE-bla HEK293T, beta-lactamase FRET ratio, 3 h; series mostly up to 92.4 µM. In outline:
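Cells carrying a CRE-driven beta-lactamase reporter (HEK 293T) are seeded, incubated overnight (18 h), and treated with test compounds for 3 h at 37 C; reporter activity is then detected with a FRET substrate after 2 h at room temperature.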

Test [13] can be described thus: cAMP Responsive Elements (CRE) small molecule antagonists, cell-based qHTS assay (AID 1963591; active = well fitted inhibition curve with a large enough effect in the signal ratio in the repeat runs, not every such curve was filed as active; the % refers to the signal ratio). The following applies: CRE-bla HEK293T, beta-lactamase FRET ratio; series mostly up to 92.4 µM. In outline:
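Cells (CRE-bla HEK 293T, DMEM with 10% dialyzed FBS and 25 mM HEPES) are seeded and incubated 18 h. Compounds are added with NKH477 agonist at 0.25 uM final for 3 h, then FRET substrate for 2 h.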

Test [14] addresses Beta-2 adrenergic receptor (Homo sapiens) (UniProt P07550). The test is described as follows: Adrenergic beta2 receptor (ADRB2) small molecule antagonists, cell-based qHTS assay (AID 1963592). Note: nearly all actives have a fitted effect of over 50% in size. The note with it: CHO-ADRB2 cells, isoproterenol-stimulated cAMP HTRF ratio, 0.5 h; series mostly up to 92.4 µM. In outline:
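Assay format: CHO-ADRB2 cells, 18-20hr seeding at 37C/5% CO2, then compound plus 1nM isoproterenol agonist mix for 0.5hr RT. Homogeneous time-resolved fluorescence cAMP detection after 1hr, expressed as 665/615 nm ratio.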

Test [15] deals with D(2) dopamine receptor (Homo sapiens) (UniProt P14416). Put plainly: Dopamine D2 receptor (DRD2) small molecule agonists, cell-based qHTS assay (AID 1963594). Note: nearly all actives have a fitted effect of over 35% in size. The following applies: HEK293-DRD2 cAMP HTRF, agonist mode, 30 min; series mostly up to 92.4 µM. The method, boiled down:
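HEK293 cells stably expressing human DRD2, pre-treated with PDE inhibitor Ro20-1724 (0.1 mM final) and compound 10 min at room temperature, then stimulated with NKH477 (200nM […]) for 30 min. cAMP read by HTRF (665/620 nm).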

The target is the same in test [16]. The test is described as follows: Dopamine D2 receptor (DRD2) small molecule antagonists, cell-based qHTS assay (AID 1963595; active = well fitted inhibition curve with a large enough effect in the signal ratio in the repeat runs, with a control signal flat; the % refers to the signal ratio; note: potency is the fitted concentration of half-maximal effect). The following applies: HEK293-DRD2 cAMP HTRF antagonist mode; series mostly up to 92.4 µM. The method, boiled down: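 Antagonist mode in DRD2-HEK293 cells: after compound addition with 0.1 mM Ro20-1724, cells received quinpirole (12 nM) and NKH477 (200 nM) for 30 min at room temperature; HTRF cAMP read after 1 h detection.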

Test [17] can be described thus: p53 small molecule agonists, cell-based qHTS assay: qHTS cell viability counter screen (AID 1963581). Note: nearly all actives have a fitted effect of over 45% in size. Note: potency is the fitted concentration of half-maximal effect. The note with it: p53RE-bla HCT-116 viability, ATP luminescence, 16 h; series mostly up to 66 µM. In outline:
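Viability was counter-screened in parallel with the p53 agonist reporter by measuring intracellular ATP luminescence in the same HCT-116 p53RE-bla wells after 16 h compound treatment at 37 C.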

Test [18] concerns the target Beta-2 adrenergic receptor (Homo sapiens) (UniProt P07550). Put plainly: Adrenergic beta2 receptor (ADRB2) small molecule agonists, cell-based qHTS assay (AID 1963593).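 Note: CHO cells stably overexpressing human ADRB2.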 The following applies: CHO-ADRB2 cells, cAMP HTRF, 30 min; series mostly up to 92.4 µM. The method, boiled down:
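CHO cells stably over-expressing ADRB2 were plated overnight at 37C, then dosed with compounds plus a stimulation mix containing 100uM IBMX and 25uM Ro-20-1724 for 0.5hr at room temperature. cAMP was measured by HTRF competition, 1hr.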

Test [19] in a line: p53 small molecule agonists, cell-based qHTS assay (AID 1963582; active = well fitted activation curve with a large enough effect in the signal ratio in the repeat runs, not every such curve was filed as active; the % refers to the signal ratio). The following applies: HCT-116 p53RE-bla reporter, beta-lactamase FRET ratio, 16 h; series mostly up to 66 µM. The method, boiled down:
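Cells carrying a p53-responsive bla reporter are treated with test compounds for 16 h at 37 C; beta-lactamase activity is then detected with LiveBLAzer B/G FRET substrate after 2 h at room temperature.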
% is set by controls: 0 for no effect and ±100 for the full control effect.

Sequence of KiSS-1 receptor (Homo sapiens) (Q969F8 whole entry, looked up): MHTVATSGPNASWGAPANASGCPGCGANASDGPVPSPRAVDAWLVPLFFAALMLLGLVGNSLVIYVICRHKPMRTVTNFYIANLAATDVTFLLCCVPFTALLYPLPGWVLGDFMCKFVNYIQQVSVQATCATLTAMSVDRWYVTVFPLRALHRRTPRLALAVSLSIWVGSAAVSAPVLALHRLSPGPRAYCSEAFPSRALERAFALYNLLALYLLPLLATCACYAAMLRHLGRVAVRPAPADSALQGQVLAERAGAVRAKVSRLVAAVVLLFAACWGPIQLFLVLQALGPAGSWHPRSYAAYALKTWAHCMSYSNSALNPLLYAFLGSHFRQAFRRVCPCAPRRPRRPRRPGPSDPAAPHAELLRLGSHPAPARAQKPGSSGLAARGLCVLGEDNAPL
Sequence of Beta-2 adrenergic receptor (Homo sapiens) (P07550 whole entry, looked up): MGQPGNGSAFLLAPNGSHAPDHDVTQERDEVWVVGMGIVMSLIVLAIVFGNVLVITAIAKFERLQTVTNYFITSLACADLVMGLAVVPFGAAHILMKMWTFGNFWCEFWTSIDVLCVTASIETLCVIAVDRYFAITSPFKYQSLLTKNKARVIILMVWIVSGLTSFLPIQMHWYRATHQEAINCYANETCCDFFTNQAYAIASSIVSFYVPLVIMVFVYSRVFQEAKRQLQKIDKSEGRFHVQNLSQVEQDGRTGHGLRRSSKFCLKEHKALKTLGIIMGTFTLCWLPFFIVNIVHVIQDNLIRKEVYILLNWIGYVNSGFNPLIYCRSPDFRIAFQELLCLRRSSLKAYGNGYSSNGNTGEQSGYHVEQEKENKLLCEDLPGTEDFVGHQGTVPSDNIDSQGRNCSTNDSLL
Sequence of 5-hydroxytryptamine receptor 2A (Homo sapiens) (P28223 whole entry, looked up): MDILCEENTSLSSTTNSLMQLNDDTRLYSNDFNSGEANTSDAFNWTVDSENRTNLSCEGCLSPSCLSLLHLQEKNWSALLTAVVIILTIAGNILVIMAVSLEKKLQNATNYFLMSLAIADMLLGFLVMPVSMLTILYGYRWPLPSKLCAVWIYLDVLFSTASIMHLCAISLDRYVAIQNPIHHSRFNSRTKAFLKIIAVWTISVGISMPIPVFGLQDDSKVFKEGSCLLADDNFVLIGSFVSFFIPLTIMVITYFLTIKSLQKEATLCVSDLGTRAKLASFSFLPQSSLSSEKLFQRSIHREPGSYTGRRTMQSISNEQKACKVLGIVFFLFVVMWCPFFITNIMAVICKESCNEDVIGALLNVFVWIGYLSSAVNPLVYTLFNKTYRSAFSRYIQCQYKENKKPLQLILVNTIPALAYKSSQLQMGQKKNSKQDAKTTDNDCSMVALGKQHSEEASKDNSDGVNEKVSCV
Sequence of D(2) dopamine receptor (Homo sapiens) (P14416 whole entry, looked up): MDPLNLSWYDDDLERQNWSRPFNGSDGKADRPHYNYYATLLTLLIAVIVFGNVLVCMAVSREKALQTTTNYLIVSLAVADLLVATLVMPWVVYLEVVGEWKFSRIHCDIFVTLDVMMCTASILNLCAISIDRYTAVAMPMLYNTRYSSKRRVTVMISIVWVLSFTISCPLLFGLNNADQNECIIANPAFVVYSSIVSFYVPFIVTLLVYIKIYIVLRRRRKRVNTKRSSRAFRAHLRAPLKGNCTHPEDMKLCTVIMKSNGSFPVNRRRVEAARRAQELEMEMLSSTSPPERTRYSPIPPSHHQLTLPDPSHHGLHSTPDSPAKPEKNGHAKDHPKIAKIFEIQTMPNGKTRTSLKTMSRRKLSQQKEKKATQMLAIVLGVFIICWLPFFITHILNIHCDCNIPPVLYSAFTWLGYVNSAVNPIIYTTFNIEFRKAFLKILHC
Sequence of Muscarinic acetylcholine receptor M1 (Homo sapiens) (P11229 whole entry, looked up): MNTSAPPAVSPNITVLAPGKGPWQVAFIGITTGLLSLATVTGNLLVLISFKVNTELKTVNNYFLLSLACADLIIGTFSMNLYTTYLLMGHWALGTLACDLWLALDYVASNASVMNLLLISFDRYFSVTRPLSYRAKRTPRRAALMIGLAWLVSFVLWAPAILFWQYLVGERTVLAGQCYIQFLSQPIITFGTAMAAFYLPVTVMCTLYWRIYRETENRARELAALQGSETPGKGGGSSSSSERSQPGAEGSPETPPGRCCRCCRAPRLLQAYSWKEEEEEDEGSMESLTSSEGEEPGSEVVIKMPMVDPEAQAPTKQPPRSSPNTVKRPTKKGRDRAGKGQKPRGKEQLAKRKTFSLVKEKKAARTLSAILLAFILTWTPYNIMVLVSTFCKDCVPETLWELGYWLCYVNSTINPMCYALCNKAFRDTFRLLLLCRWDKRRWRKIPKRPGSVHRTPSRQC

On to `COC(=O)CCS`, for which the Potency result in [1], in [2], in test [3], in [4], in test [5] and in test [6] was “inactive” in each case. Besides, the Potency entry in test [7], in test [8], in test [9], in test [10], in [11] and in test [12] was “inactive” each time. The Potency result in test [13], in test [14], in test [15] and in test [16] was “inactive” in each case.

As for `Cc1cc(C(C#N)c2ccc(Cl)cc2)c(Cl)cc1NC(=O)c1cc(I)cc(I)c1O` (stereo not given), the Potency in [1] was 29.8 µM (active); in test [17], 5.61 µM (active). Besides, the Potency result in test [2], in test [3], in [4], in [5], in [6] and in test [7] was “inactive” in each case. Moreover, the Potency entry in test [14], in test [15] and in test [16] was “inactive” in each case.

Take `C=Cc1ccc(C=C)cc1`: the Potency result in test [1], in [2], in [3], in test [4], in test [5] and in [6] was “inactive” throughout. Further, the Potency result in test [7], in test [17], in test [9], in [10], in test [12] and in test [13] was “inactive” in each case. For the same compound, the Potency result in test [14] and in [15] was “inactive” throughout.

In the case of `Cc1c(F)c(N2CCNC(C)C2)cc2c1c(=O)c(C(=O)O)cn2C1CC1` (stereo not given), the Potency entry in test [1], in test [2], in [3], in test [4], in [5] and in test [6] was “inactive” each time. The Potency entry in test [7], in test [17], in test [14], in test [18], in test [15] and in test [16] was “inactive” in each case.

On to `COc1cc2nc(N(C)CCCNC(=O)C3CCCO3)nc(N)c2cc1OC` (stereo not given), for which the Potency entry in test [1], in test [2], in test [3], in [4], in test [5] and in [6] was “inactive” each time. Further, the Potency result in test [7], in test [17], in test [9], in test [11], in [12] and in test [14] was “inactive” throughout. In addition, the Potency result in test [18], in [15] and in [16] was “inactive” each time.

On to `Oc1cc2ccccc2c2ccccc12`, for which the Potency was 13.7 µM (active) in test [1]; 10.2 µM (active) in test [6]; 6.46 µM (active) in test [7]; 10.2 µM (active) in test [17]; 30.6 µM (active) in test [16]. Besides, the Potency result in test [2], in test [3], in test [4], in test [5], in test [9] and in test [10] was “inactive” throughout. Also, the Potency entry in test [11] and in test [14] was “inactive” each time.

With `CN(C)CCCN(C)C`, the activity change, negative = cytotoxicity in test [1] was 3.36% [at 8.39 µM]; in test [6], -2.9% [at 5.99 µM]; in test [7], 0.34% [at 5.99 µM]. Also, in [2], the activity, positive = activation was -12.5% [at 8.39 µM]. The activity change in test [3] is -0.775% [at 5.22 µM, active compounds read high]. Also, the activation was -0.798% [at 6.97 µM] in test [4]; -1.22% [at 5.23 µM] in test [5]; 3.48% [at 5.99 µM] in test [19]; -0.769% [at 7.02 µM] in test [9]; -0.0477% [at 6.97 µM] in test [11]; -0.0363% [at 8.39 µM] in [12]. Besides, in test [8], the activity, negative = inhibition is 12.1% [at 5.62 µM]. In addition, the activity change, negative = inhibition was 3.37% [at 8.39 µM] in [14] and 3.98% [at 8.38 µM] in test [16].

As for `C[C@@H](Oc1ccc(CNC(=O)c2cccnc2Oc2ccc3c(c2)OCO3)c(F)c1)C(=O)O`, the Potency entry in [1], in [2], in test [3], in test [4], in test [5] and in test [6] was “inactive” each time. For the same compound, the Potency entry in test [7], in test [8], in test [9], in [10], in test [11] and in test [12] was “inactive” throughout. The Potency entry in test [14], in test [15] and in test [16] was “inactive” each time.

Values taken from PubChem BioAssay (Tox21).
